Experimental data published in PubChem BioAssay AID1048 (The Scripps Research Institute Molecular Screening Center, 2008).
In all, about 99,000 compounds went through this assay and about 390 (0.39%) were called active. Cut-off read from the data, not from the text of the source: active = TR-FRET ratio above about 2000; inactive = the rest. This excerpt belongs to a sample that is enriched for actives.

Test: signal artefacts in PPARgamma/SRC-3 readout – biochemical, TR-FRET ratio, artefact control for PPARgamma SRC-3 recruitment agonists (AID 1048)
Settings: TR-FRET artefact counter-screen, PPARgamma/SRC-3 format; at 8 µM; hits give high values
In the case of COc1ccc2c(c1)C(SCC(=O)NCc1ccccc1)CC(C)(C)O2 (centres undefined), the TR-FRET ratio is reported as 1590 (inactive). For O=C(Cc1ccccc1)NNC(=O)C1CCN(c2ncccn2)CC1, the TR-FRET ratio was 1500 (inactive). In the case of Cc1ccc(S(=O)(=O)NCCC(=O)Nc2ccc(C)c(Cl)c2)cc1C, the TR-FRET ratio is reported as 1640 (inactive). In the case of O=C(CCc1ccccc1)Nc1nn[nH]n1, the TR-FRET ratio is reported as 1720 (inactive). In the case of CC1(C)CC(=O)C(C2c3ccccc3S(=O)(=O)c3ccccc32)C(=O)C1, the TR-FRET ratio is reported as 1570 (inactive). With CC(NC(=O)COC(=O)c1ccc(Cl)cc1O)c1ccc(F)cc1 (centres undefined) the TR-FRET ratio was 1480 (inactive). In the case of COc1cccc(NC(=O)CC(c2ccc(OC(C)C)cc2)c2ccccc2OC)c1 (centres undefined), the TR-FRET ratio is reported as 1470 (inactive). In the case of CC(C)N(C(=O)Cn1cc(SCC(=O)N2CCCC2)c2ccccc21)C(C)C, the TR-FRET ratio is reported as 1440 (inactive). In the case of O=C(Nc1cccc(Cl)c1)c1cc([N+](=O)[O-])ccc1N1CCN(CCO)CC1, the TR-FRET ratio is reported as 1540 (inactive). With CCOC(=O)C1C(c2ccc(Cl)cc2)NC(=S)NC1(O)C(F)(F)F (centres undefined) the TR-FRET ratio was 1580 (inactive). With CN(Cc1ccccn1)Cc1nc(-c2ccc(Cl)cc2)no1 the TR-FRET ratio was 1430 (inactive). For C/C(CC(=O)N1CCN(C=O)CC1)=N\NC(=O)c1ccc(Br)cc1, the TR-FRET ratio was 1640 (inactive). For CCOC(=O)c1c(NC(=S)Nc2ccccc2C)sc2c1CCC2, the TR-FRET ratio was 1790 (inactive). In the case of CC(C)(C)C1CCC(C(=O)Nc2cccnc2)CC1 (centres undefined), the TR-FRET ratio is reported as 1510 (inactive). In the case of Cn1nnnc1NCc1ccc(Cl)c(Cl)c1, the TR-FRET ratio is reported as 1750 (inactive). For CCSc1nc(C)c(CCOc2cccc(C)c2)c(=O)[nH]1, the TR-FRET ratio was 1860 (inactive). With CC1COc2ccccc2N1C(=O)c1cccnc1Cl (centres undefined) the TR-FRET ratio was 1670 (inactive). In the case of Cc1cccc(NC(=O)c2sc(-c3ccccc3)nc2-c2ccc([N+](=O)[O-])cc2)c1, the TR-FRET ratio is reported as 1630 (inactive). With Cc1c(Cl)c([N+](=O)[O-])nn1CC(=O)NCC1CCCO1 (centres undefined) the TR-FRET ratio was 1690 (inactive). In the case of COCCN(C(=S)Nc1ccccc1OC)C1CCN(C(C)C)CC1, the TR-FRET ratio is reported as 1690 (inactive). With O=[N+]([O-])c1ccccc1SNc1ccccn1 the TR-FRET ratio was 1510 (inactive). With CN1CCN(S(=O)(=O)c2cccc(C(=O)O)c2)CC1 the TR-FRET ratio was 1540 (inactive). With O=C(Cc1c(F)cccc1Cl)Nc1ccc(-n2cnnn2)cc1 the TR-FRET ratio was 1510 (inactive). With O=C(NNC(=O)c1cc2c(s1)CCCC2)c1ccccc1 the TR-FRET ratio was 1550 (inactive). For Cc1cc(OCC(=O)NC2CCN(C)CC2)ccc1[N+](=O)[O-], the TR-FRET ratio was 1610 (inactive). With O=C(O)c1ccc2c3c(cccc13)C(=O)N(OS(=O)(=O)c1ccccc1)C2=O the TR-FRET ratio was 1490 (inactive). In the case of CCOc1ccc(NC(=O)CSc2nc3ccccc3c(=O)n2Cc2cccs2)cc1, the TR-FRET ratio is reported as 1640 (inactive). In the case of COc1ccc(CN2CCCC(CNC(=O)c3ccc(F)cc3)C2)cc1OC (centres undefined), the TR-FRET ratio is reported as 1700 (inactive). With CN1/C(=C\C(=O)c2cccnc2Cl)C(C)(C)c2ccccc21 the TR-FRET ratio was 1630 (inactive).
